# Experimental data as given in PubChem BioAssay AID1159580 (chemical genetic matrix, 2015).
# The campaign covered roughly 5,500 compounds. About 2,000 (36%) were called active. Roughly 18% stayed inconclusive and do not appear here. The list shows a part of the results. Unmarked numbers belong to inactive results. Rule as the data show it: active = normalized growth mostly below about 0.91 (no sharp cut-off); inconclusive = no clear call, values can overlap the other calls; inactive = mostly above about 0.92.
# Test: chemical genetic growth profiling, strain panel (AID 1159580);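 also: tested at 20 µM; growth read once vehicle control cultures reached saturation at 30 °C; 1 = growth at the plate median or of vehicle wells; lower values mean less growth of the strain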
# Conditions: S. cerevisiae deletion strains, growth OD
compound,measurement,setting,value
COc1ccc2c(c1)OCC(Cc1ccc(OC)c(OC)c1)C2=O (stereo not drawn),normalized growth,"locus YJR075W, strain HOC1, stronger effect = lower value",0.972
same,normalized growth,"locus YKL009W, strain mrt4, stronger effect = lower value",0.984
same,normalized growth,"locus YKL068W, stronger effect = lower value",0.982
same,normalized growth,"locus YKL085W, strain MDH1 (second series), stronger effect = lower value",0.995
same,normalized growth,"locus YKL085W, strain MDH1, stronger effect = lower value",0.995
same,normalized growth,"locus YKL160W, strain elf1, stronger effect = lower value",0.955
same,normalized growth,"locus YKR001C, strain vps1, stronger effect = lower value",0.998
same,normalized growth,"locus YKR026C, strain gcn3, stronger effect = lower value",0.976
same,normalized growth,"locus YKR091W, strain srl3, stronger effect = lower value",0.991
same,normalized growth,"locus YLL001W, strain dnm1, stronger effect = lower value",0.897 (active)
same,normalized growth,"locus YLL026W, stronger effect = lower value",0.963
same,normalized growth,"locus YLL041C, strain sdh2, stronger effect = lower value",0.983
same,normalized growth,"locus YLR027C, strain aat2, stronger effect = lower value",0.922 (active)
same,normalized growth,"locus YLR039C, strain RIC1, stronger effect = lower value",0.958
same,normalized growth,"locus YLR058C, strain SHM2, stronger effect = lower value",0.98
same,normalized growth,"locus YLR102C, strain apc9, stronger effect = lower value",0.998
same,normalized growth,"locus YLR113W, strain HOG1, stronger effect = lower value",0.931
same,normalized growth,"locus YLR221C, strain rsa3, stronger effect = lower value",0.922
same,normalized growth,"locus YLR258W, strain gsy2, stronger effect = lower value",0.968
same,normalized growth,"locus YLR262C, strain YPT6 (second series), stronger effect = lower value",0.88
same,normalized growth,"locus YLR262C, strain YPT6, stronger effect = lower value",0.869
same,normalized growth,"locus YLR268W, strain sec22, stronger effect = lower value",0.963
same,normalized growth,"locus YLR320W, strain mms22, stronger effect = lower value",0.879
same,normalized growth,"locus YLR330W, strain CHS5, stronger effect = lower value",0.961
same,normalized growth,"locus YLR342W, strain FKS1 (second series), stronger effect = lower value",0.921
same,normalized growth,"locus YLR342W, strain FKS1, stronger effect = lower value",0.951
same,normalized growth,"locus YLR357W, strain rsc2, stronger effect = lower value",0.945
same,normalized growth,"locus YLR370C, strain arc18, stronger effect = lower value",0.972
same,normalized growth,"locus YLR371W, strain rom2, stronger effect = lower value",0.985
same,normalized growth,"locus YLR384C, strain iki3, stronger effect = lower value",0.976
same,normalized growth,"locus YLR418C, strain cdc73, stronger effect = lower value",0.842
same,normalized growth,"locus YML016C, strain PPZ1, stronger effect = lower value",0.995
same,normalized growth,"locus YML032C, strain rad52, stronger effect = lower value",0.984
same,normalized growth,"locus YML120C, strain ndi1, stronger effect = lower value",0.965
same,normalized growth,"locus YML124C, strain tub3, stronger effect = lower value",0.986
same,normalized growth,"locus YMR058W, strain fet3, stronger effect = lower value",0.938
same,normalized growth,"locus YMR078C, strain ctf18, stronger effect = lower value",1
same,normalized growth,"locus YMR125W, strain sto1, stronger effect = lower value",0.994
same,normalized growth,"locus YMR129W, stronger effect = lower value",0.981
same,normalized growth,"locus YMR205C, strain PFK2, stronger effect = lower value",0.896
same,normalized growth,"locus YMR223W, strain ubp8, stronger effect = lower value",1
same,normalized growth,"locus YMR231W, strain pep5, stronger effect = lower value",0.993
same,normalized growth,"locus YMR307W, strain GAS1, stronger effect = lower value",0.83
same,normalized growth,"locus YNL067W, strain RPL9B, stronger effect = lower value",0.968
same,normalized growth,"locus YNL071W, strain lat1, stronger effect = lower value",0.82 (active)
same,normalized growth,"locus YNL128W, strain TEP1, stronger effect = lower value",0.991
same,normalized growth,"locus YNL183C, strain NPR1, stronger effect = lower value",0.961
same,normalized growth,"locus YNL209W, strain ssb2, stronger effect = lower value",0.987
same,normalized growth,"locus YNL233W, strain BNI4, stronger effect = lower value",0.919
same,normalized growth,"locus YNL248C, strain rpa49, stronger effect = lower value",0.928
same,normalized growth,"locus YNL250W, strain rad50, stronger effect = lower value",0.998
same,normalized growth,"locus YNL271C, strain bni1, stronger effect = lower value",0.989
same,normalized growth,"locus YNL298W, strain CLA4, stronger effect = lower value",0.98
same,normalized growth,"locus YNL307C, strain MCK1, stronger effect = lower value",0.894 (active)
same,normalized growth,"locus YNL322C, strain KRE1 (second series), stronger effect = lower value",0.982
same,normalized growth,"locus YNL322C, strain KRE1, stronger effect = lower value",0.985
same,normalized growth,"locus YNR049C, strain mso1, stronger effect = lower value",0.985
same,normalized growth,"locus YNR052C, strain pop2, stronger effect = lower value",0.989
same,normalized growth,"locus YOL006C, strain TOP1, stronger effect = lower value",0.784
same,normalized growth,"locus YOL012C, strain htz1",0.731
same,normalized growth,"locus YOL147C, strain pex11, stronger effect = lower value",0.98
same,normalized growth,"locus YOR001W, strain rrp6, stronger effect = lower value",0.923
same,normalized growth,"locus YOR061W, strain CKA2, stronger effect = lower value",0.984
same,normalized growth,"locus YOR069W, strain VPS5, stronger effect = lower value",0.993
same,normalized growth,"locus YOR070C, strain gyp1, stronger effect = lower value",0.937
same,normalized growth,"locus YOR080W, strain dia2, stronger effect = lower value",0.967
same,normalized growth,"locus YOR083W, strain WHI5, stronger effect = lower value",0.936
same,normalized growth,"locus YOR106W, strain vam3, stronger effect = lower value",0.978
same,normalized growth,"locus YOR136W, strain idh2, stronger effect = lower value",0.99
same,normalized growth,"locus YOR144C, strain elg1, stronger effect = lower value",0.978
same,normalized growth,"locus YOR184W, strain ser1, stronger effect = lower value",0.884
same,normalized growth,"locus YOR231W, strain MKK1, stronger effect = lower value",1.02
same,normalized growth,"locus YOR265W, strain rbl2, stronger effect = lower value",1
same,normalized growth,"locus YOR270C, strain vph1, stronger effect = lower value",0.821
same,normalized growth,"locus YOR290C, strain snf2, stronger effect = lower value",0.935
same,normalized growth,"locus YOR316C, strain cot1, stronger effect = lower value",1
same,normalized growth,"locus YPL051W, strain arl3, stronger effect = lower value",0.922
same,normalized growth,"locus YPL055C, strain LGE1, stronger effect = lower value",0.896
same,normalized growth,"locus YPL078C, strain atp4, stronger effect = lower value",0.939
same,normalized growth,"locus YPL106C, strain sse1, stronger effect = lower value",0.94
same,normalized growth,"locus YPL240C, strain hsp82, stronger effect = lower value",0.993
same,normalized growth,"locus YPL241C, strain CIN2, stronger effect = lower value",0.99
same,normalized growth,"locus YPL256C, strain CLN2, stronger effect = lower value",1.02
same,normalized growth,"locus YPR119W, strain clb2, stronger effect = lower value",0.98
same,normalized growth,"locus YPR141C, strain kar3, stronger effect = lower value",0.992
same,normalized growth,"locus YPR163C, strain tif3, stronger effect = lower value",0.969
same,normalized growth,"locus YPR167C, strain met16, stronger effect = lower value",0.965
same,normalized growth,"strain wtn01, stronger effect = lower value",0.971
